# Only some compounds are listed: those with a hit (about 2.7% of all), similar ones and a draw of the others.
# ERG-DNA inh = blocks human ERG Ets domain binding to DNA | P11308 | fluorescence polarization, His-ERG Ets domain / labelled DNA | Potency, µM (top dose mostly 76.9 µM), for the others: top-dose FP activity, negative = inhibition, hits mostly inhibitors | actives 0.028% (n = 370,000); active = well fitted inhibition curve with a large enough effect in the polarisation, with a control signal flat; inconclusive = small, poorly fitted or top-dose-only effect, or effect the other way, or a change in a side signal; inactive = no such curve, though single readings can be large or run the other way; the % refers to the polarisation;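 note: polarization taken with two DNA probes labelled with fluorescein and Texas red; potency is the fitted concentration of half-maximal effect; % of control where 0% means no effect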
# Target sequence (P11308 whole entry, looked up, the tested form may be a part): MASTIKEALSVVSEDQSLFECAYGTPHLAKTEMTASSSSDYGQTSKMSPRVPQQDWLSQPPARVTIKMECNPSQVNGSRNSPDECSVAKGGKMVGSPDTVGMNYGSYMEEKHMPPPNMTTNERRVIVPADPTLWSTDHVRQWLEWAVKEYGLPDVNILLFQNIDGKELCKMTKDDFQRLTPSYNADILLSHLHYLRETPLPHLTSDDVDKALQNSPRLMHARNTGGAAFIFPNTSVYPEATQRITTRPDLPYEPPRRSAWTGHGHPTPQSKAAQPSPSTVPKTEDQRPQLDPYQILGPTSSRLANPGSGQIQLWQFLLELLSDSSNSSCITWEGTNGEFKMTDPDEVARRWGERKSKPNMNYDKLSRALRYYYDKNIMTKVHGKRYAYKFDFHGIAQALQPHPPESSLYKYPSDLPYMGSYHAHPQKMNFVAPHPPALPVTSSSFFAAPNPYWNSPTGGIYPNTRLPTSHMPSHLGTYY
#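 His-tagged ERG Ets domain (1 uM in the protein solution; 300mM KCl, 50mM Tris-HCl, 1mM EDTA, 1mM DTT, pH 7.5) received compound, then a probe mix of 5 nM fluorescein-DNA and 100nM Texas-615-DNA. Fluorescence polarization was read for both dyes.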
# ALOX12 inh = ALOX12 (human) lipoxygenase inhibition; purified 12hLO, xylenol orange hydroperoxide absorbance; Potency, µM (titrated, usually from 108 µM), without a hit: at the top dose activity change, negative = inhibition, most hits filed as inhibitors; actives 1.1% (n = 580,000); note: potency is the fitted concentration of half-maximal effect; % is set by controls: 0 for no effect and ±100 for the full control effect
#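 Purified human 12hLO (150 nM final) in 25 mM Hepes, 0.01% Triton X-100, pH 7.0 was preincubated 15 min at room temperature with compound. Then 40 uM arachidonic acid was added, 30 min. Hydroperoxide was read by Fe-XO absorbance ratio 573/405 nm.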
# LDHA block = blocks human lactate dehydrogenase A; actives 0.15% (n = 480,000); AID 1347041; purified LDHA, NADH/diaphorase-resazurin fluorescence; hits give low values; P00338; activity change, % (values are at about 110 or 230 µM); in the data active = activity change below about -30%; inconclusive = mostly about -25% to -30%;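 note: plate controls were DMSO wells for no effect and wells without enzyme for full effect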
#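 Human LDH5 at 2 nM final in Tris HCl pH 7.4 with 0.06 mM NADH and 0.2 mM pyruvate, reacted 5 minutes at room temperature. Remaining NADH coupled via diaphorase/resazurin; resorufin fluorescence read at 0 and 20 minutes, normalized to enzyme-free and DMSO wells.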
# A549 viability = A549 cytotoxicity, counter-screen for Nrf2 inhibitors. A549 ARE-Fluc cells, CellTiter-Fluor viability, 18-24 h. Potency, µM (series often up to 46 µM), for the others: top-dose activity change, negative = cytotoxicity, actives largely listed as inhibitors. actives 0.16% (n = 390,000); note: potency is the fitted concentration of half-maximal effect; % is set by controls: 0 for no effect and ±100 for the full control effect
#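 A549 ARE-Fluc cells in 5% FBS OPTI-MEM, 5000 cells/well, rested 2 h then exposed to compounds in concentration-response for 18-24 h at 37 °C. Viability by CellTiter-Fluor fluorescence (Ex 405/Em 525) after 30 min; luciferase luminescence (BugLite, 15 min, RT) read afterwards.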
# Nrf2 inh = inhibitors of Nrf2 signaling; Potency, µM (series often up to 46 µM), for the others: at the top dose activity change, negative = inhibition, hits mostly inhibitors; actives 2.1% (n = 360,000); A549 ARE-Fluc reporter, luciferase luminescence, 18-24 h; AID 504444; note: potency is the fitted concentration of half-maximal effect; % is set by controls: 0 for no effect and ±100 for the full control effect; nearly all actives have a fitted effect of over 60% in size
#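 In this cell-based qHTS, ARE-driven firefly luciferase in A549 cells reports Nrf2 activity; the luminescent signal after BugLite lysis is the measured value, with a prior CellTiter-Fluor read for cell health.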
# Nrf2 ARE act = activators of Nrf2 (ARE) signaling | AREc32 ARE-luciferase reporter (MCF7-derived line), luminescence, 24 h | Potency, µM (top dose mostly 46.1 µM), for the others: at the highest dose activation, hits mostly activators | actives 0.31% (n = 410,000); note: potency is the fitted concentration of half-maximal effect; % of control where 0% means no effect; nearly all actives have a fitted effect of over 65% in size
#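 Steps: seed AREc32_Fluc cells (1000/well, 5% FBS OPTI-MEM); incubate overnight at 37 deg C; add 23 nL compound; incubate 24 hr; add Steady-Glo; hold 30 min RT; read luminescence.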
# * hit, by the source's call; ? = inconclusive; . = no result given. Unless noted, calls come from the whole dose curve; as a rule, active = well fitted curve in the direction sought with a large enough effect; inconclusive = small, poorly fitted or top-dose-only effect, or another doubt; inactive = no such curve, though single readings can be large; an effect the other way counts as inactive or inconclusive.
SMILES,ERG-DNA inh,ALOX12 inh,LDHA block,A549 viability,Nrf2 inh,Nrf2 ARE act
O=C1COc2ccc(S(=O)(=O)NC3CCCCCC3)cc2N1Cc1noc(C2CC2)n1,.,-18.4%,-1.6,.,.,.
O=C(Nc1cc(Cl)ccc1-n1cncn1)c1ccco1,16.0%,6.5%,-2.9,1.8%,1.2%,10µM*
COc1cccc(NC(=O)COc2ccc(C(=S)N3CCN(C)CC3)cc2OC)c1,8.9%,-5.5%,0.5,-4.4%,13µM*,0.4%
CCOc1cc(C)nc(NCCc2ccc(OC)c(OC)c2)n1,.,-19.0%,-3.8,4.5%,25.9µM*,0.3%
COc1cc([C@H]2[C@@H](C(=O)O)c3ccccc3C(=O)N2Cc2ccc(F)cc2)cc(OC)c1OC,.,?,-1.7,.,.,.
CC(=O)C1=C(C)N(Cc2ccc(Cl)cc2)C(=S)NC1c1cccc(Br)c1 (stereo not drawn),.,39.8µM*,.,.,.,.
COc1ccc(S(=O)(=O)Nc2cc(OC)cc3cccnc23)cc1,.,.,.,-5.0%,?,.
O=C(C[n+]1ccccc1Cl)c1ccc2ccccc2c1,.,.,-11.4,.,.,.
Cc1cccc(C)c1NC(=O)Cn1cc(S(=O)(=O)Cc2ccc(F)cc2)c2ccccc21,-9.1%,50.1µM*,-7.5,-6.6%,-22.4%,1.1%
Cc1ccccc1NC1C2CC3CC(C2)CC1C3 (stereo not drawn),.,?,2.6,.,.,.
CCC(=O)N1CCN(c2oc(/C=C/c3ccccc3Cl)nc2C#N)CC1,.,-8.6%,1.3,.,.,.
Cc1sc2ccc3sccc3c2[n+]1C,3.7%,11.2µM*,-5.1,0.6%,-1.3%,3.2%
O=C(CSC1=Nc2ccccc2C2CC=NN12)NCc1ccco1 (stereo not drawn),-4.5%,14.1%,-2.1,-20.5%,?,0.631µM*
CC(C)(C)OC(=O)N(CCc1ccccc1)Cc1ccccc1OCc1cccc(NC(=O)C2CC2)c1,3.9%,-2.1%,-0.3,-11.3%,20.6µM*,5.3%
Cc1ccc2nsnc2c1NC(=S)NC(=O)c1ccco1,-2.6%,?,14.6,1.8%,3.8%,6.31µM*
COc1ccccc1CNCc1cc(OC)c(OC)cc1OC,3.0%,?,-16.7,0.2%,.,-0.3%
COC(=O)CNC(=O)COC(=O)/C=C/c1ccccc1[N+](=O)[O-],-6.9%,-13.5%,0.4,0.5%,22.3%,27.9%
CC(Sc1ccc2ccccc2n1)C(=O)Nc1sccc1C(N)=O (stereo not drawn),.,-5.6%,9.6,.,.,.
Cc1ccc(OCn2ccc(C(=O)NCc3c(C)nn(C)c3C)n2)c(C)c1,.,23.8%,-2.3,.,.,.
CCOc1cc(/C=C2\CN(CC)C/C(=C\c3ccc(O)c(OCC)c3)C2=O)ccc1O,21.6%,?,8.7,?,?,?
O=C(Nc1ccc(F)c(F)c1)c1ccc(-n2cncn2)c([N+](=O)[O-])c1,-0.7%,56.7%,-2.0,-14.5%,10.3µM*,2.2%
COc1ccc(-c2ccc3ncnc(N(C)Cc4csc(C)n4)c3c2)cc1OC,.,.,-4.5,-15.0%,3.66µM*,.
Oc1ccc(/C=N/n2c(COc3ccccc3)n[nH]c2=S)c(O)c1,-2.7%,44.7µM*,0.3,-2.4%,-1.0%,-0.3%
COc1ccccc1CNS(=O)(=O)c1ccc2c(c1)CC(C)N2C(=O)C1CCC1 (stereo not drawn),-4.3%,2.1%,2.5,-14.2%,18.4µM*,2.8%
CCOC(=O)c1c(C)nc2c(c1-c1ccccc1)C(=O)c1ccccc1-2,-3.0%,1.0%,6.9,-18.7%,13µM*,-0.7%
Cc1ccc(CNC(=O)c2ccccc2NCC(=O)N2CC(=O)Nc3ccccc32)cc1,.,?,0.7,.,.,.
Cc1ccc(NC(=O)Cn2cc(S(=O)(=O)Cc3cccc(Cl)c3)c3ccccc32)cc1C,0.7%,?,-6.0,-0.9%,-7.7%,0.6%
CC(C(=O)Nc1cccnc1)c1ccc([N+](=O)[O-])cc1 (stereo not drawn),1.4%,8.1%,0.8,0.2%,-3.5%,-0.4%
